Compound activity: PubChem, National Center for Advancing Translational Sciences (NCATS)
RE007 growth inh = qHTS Assay for Inhibitors of the HIV-1 protein Vpr | Potency, µM (highest dose often 92.2 µM), most hits filed as inhibitors | actives 0.21% (n = 360,000) | S. pombe RE007 Vpr strain, BacTiter-Glo ATP luminescence, 24 h; active = well fitted falling curve with a large enough effect; inconclusive = small, poorly fitted or top-dose-only effect; inactive = no such curve, though single readings can be large or run the other way; also: nearly all actives have a fitted effect of over 50% in size
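Fission yeast RE007 carrying one integrated HIV-1 vpr copy, seeded at OD 0.01 in PMG+AL medium with 23 nL pinned compound. Grown 24 h at 30 degrees; viability read by BacTiter-Glo luminescence after 5 min.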
FBPA Giardia inh = qHTS Assay for Inhibitors of Fructose-1,6-bisphosphate Aldolase from Giardia Lamblia. A8B2U2. purified Giardia FBPA. Potency, µM (top dose mostly 59.6 µM), hits mostly inhibitors. actives 0.71% (n = 290,000); also: nearly all actives have a fitted effect of over 55% in size
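40 nM FBPA preincubated 10 min at RT with compound (up to 57.5 uM final), then substrate plus GAPDH/TPI/NAD/arsenate coupling and diaphorase/resazurin added. Fluorescence read after 20 min at RT, 525/598 nm.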
SARS PLpro yeast-1 = qHTS of Yeast-based Assay for SARS-CoV PLP | S. cerevisiae expressing SARS-CoV PLpro, growth rescue | Potency, µM (doses to about 32.9 µM), actives largely listed as activators | actives 0.19% (n = 330,000); calls by dose curve; also: nearly all actives have a fitted effect of over 55% in size
LmPK inhibitor = qHTS Assay for Inhibitors of Leishmania Mexicana Pyruvate Kinase (LmPK) | Potency, µM (series often up to 57.5 µM), usual class: inhibitors | actives 0.37% (n = 290,000) | purified LmPK, Kinase-Glo ATP luminescence, 1 h
Target sequence (Q27686 whole entry, looked up): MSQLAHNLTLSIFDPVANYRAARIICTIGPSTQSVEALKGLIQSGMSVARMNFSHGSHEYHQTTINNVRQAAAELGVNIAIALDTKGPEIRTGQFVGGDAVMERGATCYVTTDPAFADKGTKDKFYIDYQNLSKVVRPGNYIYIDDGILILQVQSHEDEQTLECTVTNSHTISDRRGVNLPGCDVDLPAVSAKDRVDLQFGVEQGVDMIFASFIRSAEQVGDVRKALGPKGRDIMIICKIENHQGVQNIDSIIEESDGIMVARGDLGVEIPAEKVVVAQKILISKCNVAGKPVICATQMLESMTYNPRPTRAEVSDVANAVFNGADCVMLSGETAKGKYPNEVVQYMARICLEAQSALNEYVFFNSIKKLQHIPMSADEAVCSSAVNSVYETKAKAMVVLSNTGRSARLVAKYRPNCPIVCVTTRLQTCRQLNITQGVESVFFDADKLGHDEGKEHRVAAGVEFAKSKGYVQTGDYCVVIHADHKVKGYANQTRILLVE
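qHTS format; LmPK 0.1 nM; substrates PEP 0.5 mM and ADP 0.1 mM. One-hour room-temperature incubation, then coupled luciferase luminescence; 0.5 nM enzyme wells mark activation.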
TbPYK inhibitor = qHTS of Trypanosoma Brucei Inhibitors; Potency, µM (series often up to 76.8 µM), hits mostly inhibitors; TbPYK enzyme, Kinase-Glo Plus ATP luminescence, 45 min; pyruvate kinase (Trypanosoma brucei), Q57TT1; actives 0.12% (n = 410,000); also: nearly all actives have a fitted effect of over 50% in size
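Activity of T. brucei pyruvate kinase was followed by Kinase-Glo Plus luminescence after the enzyme reacted 45 min at room temperature with 130 uM ADP (final) and substrate. Test compounds were added before ADP at multiple concentrations.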
SARS PLpro yeast-2 = qHTS of Yeast-based Assay for SARS-CoV PLP: Hit Validation | shares compounds with SARS PLpro yeast-1 | yeast expressing SARS-CoV PLpro, growth phenotype rescue | calls only | actives 19% (n = 1,000); call rule not given here
Hits are given with their value; - = inactive; ? = inconclusive; . = no result given; + = active, no number; [ ] = another dose, or the depositor's remark. Rows were chosen to be rich in hits. Some 1.1% of all compounds tested hit in one or more screens of this group. Unless noted, calls follow the shape of the dose curve; as a rule, active = well fitted curve in the direction sought with a large enough effect; inconclusive = small, poorly fitted or top-dose-only effect, or another doubt; inactive = no such curve, though single readings can be large; an effect the other way counts as inactive or inconclusive.

SMILES | RE007 growth inh | FBPA Giardia inh | SARS PLpro yeast-1 | LmPK inhibitor | TbPYK inhibitor | SARS PLpro yeast-2
COc1ccc(NC(=O)CC2C(=O)N(c3cccc(C)c3)C(=O)N2Cc2cccnc2)cc1 (stereo unspecified) | . | . | . | . | - | .
Brc1ccc(-c2cn3cc(Cc4ccccc4)sc3n2)cc1 | . | . | . | . | - | .
COc1ccc(CCNC(=O)C(=O)NCC(c2ccco2)S(=O)(=O)c2ccc(C)cc2)cc1 (stereo unspecified) | . | . | . | . | - | .
Cc1ccc(CN2CCN(/N=C/c3ccc(C(F)(F)F)cc3)CC2)c(C)c1 | - | - | ? | - | - | -
O=C(NCc1ccccc1Cl)c1ccc(CSCc2ccccc2Cl)o1 | . | . | . | . | -[15.4 µM] | .
CCOC(=O)c1cc(CC)sc1/N=C/C1C(=O)CC(C)(C)CC1=O | - | - | - | - | - | .
COc1ccc(CNC(=O)C(c2ccc(C)cc2)N(Cc2cccs2)C(=O)c2ccc3c(c2)OCCO3)cc1 (stereo unspecified) | - | - | - | - | - | .
CC(=O)Nc1ccc(NC(=O)C(C)OC(=O)c2c(NC(C)=O)sc(C)c2C)cc1 (stereo unspecified) | - | . | ? | . | - | -
CC(=O)c1ccc(NC(=O)CN(C)S(=O)(=O)c2cc3c(cc2C)NC(=O)CO3)cc1 | . | . | . | . | - | .
CCCCCCC(=O)Nc1nc(C)c(-c2csc(Nc3cc(OC)ccc3OC)n2)s1 | - | - | ? | - | - | -
Brc1ccc(C2N3CCCN23)cc1 (stereo unspecified) | - | - | 18µM | - | - | ?
O=C(COC(=O)c1cccnc1Cl)NC1CCCCCC1 | - | . | 3.2µM | . | - | -
CCOC(=O)C(C)S(=O)(=O)c1ccc(C(F)(F)F)cn1 (stereo unspecified) | - | - | ? | - | - | -
COc1ccc(C2=NN(C(=O)c3ccc(Cl)c([N+](=O)[O-])c3)C(c3ccccc3)C2)cc1 (stereo unspecified) | - | - | ? | - | - | ?
CCOC(=O)N1CCC(NC(=O)CCC(=O)N2CC(C)Oc3ccc(C)cc32)CC1 (stereo unspecified) | - | - | - | - | - | .
CS(=O)c1ccccc1O (stereo unspecified) | - | - | - | - | - | .
CCOC(=O)c1cnn(Cc2ccccc2)c1N | - | - | ? | - | - | -
CC(C)NC(=S)N/N=C/c1ccc2c(c1)OCCO2 | - | - | 16µM | - | - | +
Cc1oc2cc(OCc3cnn(-c4ccccc4)c3)ccc2c(=O)c1Oc1ccccc1F | - | - | 2.51µM | - | - | -
CCCC(=O)Nc1ccc(C(=O)NNC(=O)c2ccco2)cc1 | - | - | ? | - | - | -
Cc1ccc(S(=O)(=O)c2nc(-c3ccco3)oc2SC(C)c2ccccc2)cc1 (stereo unspecified) | . | . | . | . | - | .
CNC(=O)N(C1=NCCCCC1)c1ccc(Br)cc1 | - | - | . | - | - | -
COc1ccc2c(c1)OC[C@H]1[C@H]2N2C(=O)CN(Cc3ccc(C)cc3)C(=O)[C@@]2(C)[C@H]1c1ccccc1 | - | . | 11µM | . | - | -
C[N+]1(CCF)[C@@H]2CC[C@@H]1CC(OC(=O)C(O)(c1ccccc1)c1ccccc1)C2 (stereo partly specified) | . | . | . | . | - | .
Cc1ccc(-c2cc(=O)c3cc(F)ccc3[nH]2)cc1 | - | - | ? | - | - | -
SMILES | RE007 growth inh | FBPA Giardia inh | SARS PLpro yeast-1 | LmPK inhibitor | TbPYK inhibitor | SARS PLpro yeast-2
CCOC(=O)C1CCN(c2ncnc3c2c(-c2ccccc2)cn3-c2ccc(C)c(Cl)c2)CC1 | . | . | . | . | - | .
O=C(N/N=C/c1c(O)ccc2ccccc12)c1ccc[n+](CCO)c1 | - | - | 0.891µM | - | - | -
CCOC(=O)N1CCN(c2ccc(C(F)(F)F)cn2)CC1 | - | - | - | - | - | .
Cc1cc(C)cc(-n2c(C)cc(C(=O)C(=O)Nc3nnc(C)s3)c2C)c1 | . | . | . | . | - | .
CCN1C[C@@H]2[C@@H]3C(=O)N(C)C(=O)[C@@H]3[C@](CC)(C(=O)OC)N2C1=NC | - | . | 3.55µM | . | - | -
O=C(NNC(=O)c1cc(Cl)ccc1O)c1ccc(NS(=O)(=O)c2cccs2)cc1 | - | . | ? | . | - | ?
Cc1ccc(CNC(=O)CC2Oc3ccccc3NC2=O)cc1 (stereo unspecified) | . | . | . | . | - | .
Cc1ccc(C(=O)N2CCc3cc(CNC(=O)COc4ccccc4)ccc32)cc1 | . | . | . | . | - | .
CCOC(=O)c1[nH]c2ccc(OC)cc2c1NC(=O)c1nonc1C | - | - | - | - | - | .
Cc1cc(C)cc(C(=O)N(c2ccccn2)C(C)c2ccco2)c1 (stereo unspecified) | - | - | ? | - | - | -
COc1cc(NC(=O)Cn2c(C)cc3ccccc3c2=O)cc(OC)c1OC | - | - | 13µM | - | - | -
CCOC(=O)c1ccc(-c2ccc(C3Nc4ccccc4C(=O)N3O)o2)cc1 (stereo unspecified) | - | ? | 5µM | - | - | ?
CCOC(=O)c1c(NC(=O)Cc2ccccc2)sc2c1CCN(CC)C2 | - | ? | - | - | - | .
CCCCCCC(=O)N/N=C/c1c(O)n(C2CC2)c(=S)[nH]c1=O | - | - | - | - | - | .
Cc1ccc(/C=C/C(=O)OCC(=O)Nc2cccc(S(=O)(=O)N(C)C)c2)o1 | - | - | 3.16µM | - | - | -
Cc1ccc(C(C(=O)NCc2ccccc2)N(Cc2cccs2)C(=O)c2ccc3c(c2)OCCO3)cc1 (stereo unspecified) | - | - | ? | - | - | -
CCOc1cccc(/C=N/Nc2ccc(S(=O)(=O)N(CC)CC)cn2)c1O | - | - | 7.94µM | - | - | -
O=C(CCCOc1ccc(Cl)cc1Cl)N/N=C/c1ccccc1O | - | - | ? | - | - | -
COC(=O)C1=C(C)N(Cc2ccccc2)C2=C3C(=O)N(C)C(=O)C3[C@@](O)(C(=O)OC)C(=O)N2C1c1ccccc1 (stereo partly specified) | . | -[12.9 µM] | . | . | . | .
CC(=O)SC[C@@H](C)C(=O)N1CCC[C@H]1C(=O)N[C@@H](Cc1ccccc1)C(=O)O | . | . | . | . | - | .
CC(C)c1cccc(O)c(=O)c1 | - | ? | ? | - | - | -
CC(C)Oc1ccc(Cn2c(-c3ccco3)n[nH]c2=S)cc1 | - | - | 22µM | 14µM | 2.5µM | -
CCCCN1CC(=O)N2[C@H]3c4ccc(OC)cc4OC[C@@H]3[C@H](c3ccccc3)[C@]2(C)C1=O | - | . | ? | . | - | -
CCOc1cc2sc(N3CCC(C(=O)Nc4ccc(C(C)C)cc4)CC3)nc2cc1Br | . | . | . | . | - | .
COc1ccc(Cl)cc1NS(=O)(=O)c1cn(C)nc1C | - | . | ? | - | - | -
C/C(=N\NC(=O)c1ccccc1)c1c(C)[nH]n(-c2ccccc2)c1=O | - | - | 6.3µM | - | - | -
CCc1cc(S(=O)(=O)O)c2cc(C(C)C)cccc1-2 | . | . | . | . | - | .
Cc1cnc(NC(=O)c2cccs2)s1 | - | - | - | - | - | .
Brc1ccc(OCc2nc(-c3ccccn3)n[nH]2)cc1 | ? | ? | ? | - | - | +
O=[N+]([O-])c1ccc(/C=C/c2ccc3ccccc3n2)cc1 | - | - | - | ? | - | .
